Screens deposited in PubChem by National Center for Advancing Translational Sciences (NCATS).
AmpC detergent = inhibitors of E. coli AmpC beta-lactamase with detergent; Potency, µM (titrated, usually from 114 µM), for the others: at the top dose activity change, negative = inhibition, usual class: inhibitors; 370,000 tested, 0.041% active; P00811; AID 485294; AmpC hydrolysis of nitrocefin, absorbance 480 nm, 0.01% Triton;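 also: 0% = no-compound wells and -100% = no-enzyme wells; nearly all actives have a fitted effect of over 25% in size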
Target sequence (P00811 whole entry, looked up): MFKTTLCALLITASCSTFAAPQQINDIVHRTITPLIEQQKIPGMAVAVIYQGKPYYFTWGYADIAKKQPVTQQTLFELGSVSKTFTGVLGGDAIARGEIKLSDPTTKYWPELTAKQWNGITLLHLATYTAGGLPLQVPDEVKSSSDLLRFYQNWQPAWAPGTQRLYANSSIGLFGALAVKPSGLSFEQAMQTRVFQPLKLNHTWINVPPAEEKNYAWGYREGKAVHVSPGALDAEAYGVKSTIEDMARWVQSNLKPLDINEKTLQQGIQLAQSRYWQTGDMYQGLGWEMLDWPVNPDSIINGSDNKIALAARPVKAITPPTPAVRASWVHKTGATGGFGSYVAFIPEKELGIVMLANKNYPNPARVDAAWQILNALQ
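AmpC (5.3 nM in the dispensed reagent) in 20 mM phosphate pH 7.0 with 0.01% (detergent screen) or 0.0001% Triton X-100 was preincubated with compounds for 15 min at room temperature. Nitrocefin was then added from an 800 uM solution, and hydrolysis was followed at 480 nm.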
AmpC inh no detg = AmpC beta-lactamase inhibition without detergent. P00811. AID 485341. AmpC nitrocefin hydrolysis, absorbance 480 nm, 0.0001% Triton. 330,000 tested, 0.52% active. Potency, µM (series often up to 57.1 µM), inactives show at the top dose activity change, negative = inhibition, most hits filed as inhibitors;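 also: plate controls were no compound for no effect and no enzyme for full effect; nearly all actives have a fitted effect of over 20% in size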
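20 mM phosphate pH 7.0 + 0.01% (detergent screen) or 0.0001% Triton X-100; 5.3 nM AmpC reagent; cpd preinc 15 min RT; nitrocefin (800 uM stock) to start; A480 q20 s × 4 min; Activity was normalised to no-enzyme and no-compound control wells.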
Sm TGR block = S. mansoni TGR enzyme inhibition; Q962Y6; purified TGR, DTNB reduction, TNB absorbance 405 nm; Potency, µM (highest dose often 114 µM), inactives show at the highest dose activity change, negative = inhibition, usual class: inhibitors; 360,000 tested, 3% active; also: nearly all actives have a fitted effect of over 60% in size
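First, TGR (20 nM dispensed) and NADPH were mixed with compound. Second, a 15 min room-temperature incubation followed. Third, further NADPH and then DTNB were added to start the reaction. Finally, TNB absorbance was monitored kinetically.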
Active calls of the source: *; ? = inconclusive; / = no result given; [ ] = dose if it differs, or a comment. In the library only some 3.3% were active in any assay of this set; here they are far more common. Calls follow the shape of the dose curve; as a rule, active = well fitted curve in the direction sought with a large enough effect; inconclusive = small, poorly fitted or top-dose-only effect, or another doubt; inactive = no such curve, though single readings can be large; an effect the other way counts as inactive or inconclusive. Unless noted, % is scaled to controls: 0 for no effect and ±100 for the full control effect; potency is read from the fitted curve at half-maximal effect.

SMILES	AmpC detergent	AmpC inh no detg	Sm TGR block
O=c1n(Cc2ccc([N+](=O)[O-])cc2)c2ccccc2c2nc(-c3ccccc3)nn12	5%	/	-3%
C/C(=N\NC(=O)CSCc1ccccc1Cl)c1cccc(NC(=O)c2ccccc2)c1	-5%	22µM*	0%
COC(=O)c1ccccc1NC(=O)C1CCN(S(C)(=O)=O)CC1	0%	0.16µM*	-3%
CCc1ccc(-n2nc(CO)c(C(=O)NCCc3ccccc3)n2)cc1	21%	/	3%
CCn1c(SCC(=O)NCc2ccccc2)nc2c(c1=O)SC(C)C2 (configuration not stated)	-2%	1.6µM*	1%
COc1ccc(S(=O)Cc2ccc(C(=O)NCc3cccc(OC)c3)o2)cc1 (configuration not stated)	0%	-6%	25µM*
O=C(C1=NN[C@@H]2C(=O)N(c3cccc(C(F)(F)F)c3)C(=O)[C@H]12)c1cnccn1	-2%	-8%	18µM*
CCOC(=O)c1nc(Nc2ccc(C(=O)OC(C)C)cc2)c2ccccc2n1	-10%	/	-2%
COc1ccc(OC)c(NC(=O)c2c(N3CCCC3=O)c3cc(OC)ccc3n2C)c1	0%	/	-5%
Cc1cc(C)cc(OCC(=O)NCC2(N3CCOCC3)CCCCC2)c1	12%	/	2%
CCOC(=O)c1sc2ccccc2c1S(=O)(=O)NCc1ccccc1OC	4%	/	-1%
CCOC(=O)[C@H]1[C@H]2COc3ccc(Br)cc3[C@@H]2N2C(=O)CN(Cc3ccc(Cl)cc3)C(=O)[C@@]12C	/	121%	/
C/C(=N\NC(N)=S)c1ccc(-n2ccnc2)cc1	-9%	-19%	-7%
CCN(C(=O)C1CCN(S(=O)(=O)c2ccc3c(c2)CCCN3C(=O)C2CCC2)CC1)c1cccc(C)c1	1%	/	0%
O=P(/C(=N/O)N1CCCCC1)(N1CCOCC1)N1CCOCC1	-10%	-13%	1%
CC(C)Cc1nc2sc3c(NCc4ccco4)ncnc3c2c2c1COC(C)(C)C2	3%	-5%	-3%
CCN(CC)CCN=Cc1c(O)n(Cc2ccccc2)c(=O)[nH]c1=O	-7%	-5%	-17%
O=C(NC(=S)Nc1ccccc1Br)c1ccc2c(c1)OCO2	9%	-19%	14µM*
CCOC(=O)c1cccc(NC(=O)CC(c2ccc(F)cc2)N2Cc3ccccc3C2=O)c1 (configuration not stated)	24%	/	-4%
COc1ccc(CC(=O)Nc2cccc(C(=O)O)c2C)cc1	2%	4µM*	5%
COc1ccc(CCNC(=O)CCc2cn(Cc3ccc(F)cc3)c3ccccc23)cc1OC	0%	/	-14%
O=C(NNC(=S)NCc1ccco1)c1cccs1	-1%	-5%	9%
CCOc1ccccc1Nc1nnc(-c2cc3cc(Cl)ccc3oc2=O)s1	9%	/	3%
CCOC(=O)CNC(=O)CSc1nnc(-c2ccco2)n1N	-14%	-11%	-13%
Cc1noc(C)c1S(=O)(=O)N(CC(=O)NCc1ccccc1Cl)c1ccc(C(C)C)cc1	4%	/	0%
SMILES	AmpC detergent	AmpC inh no detg	Sm TGR block
COc1cccc(CSc2nnc(-c3ccco3)n2C)c1	-12%	-1%	40µM*
N#Cc1ccc(N2C(=O)[C@@H]3C(C(=O)c4cnccn4)=NN[C@@H]3C2=O)cc1	-8%	-26%	8.9µM*
Cc1ccc(N2C(=O)C(Cl)=C(NCCO)C2=O)c(C)c1	?	-48%	8.9µM*
CC1Cc2ccccc2N1S(=O)(=O)c1nnc(NC(=O)c2cccc(F)c2)s1 (configuration not stated)	2%	/	-1%
COc1ccc(S(=O)(=O)NCc2ccc3c(c2)CCN3C(=O)c2ccccc2)cc1OC	4%	/	1%
CCN1CCOC(=O)C1CC(=O)Nc1cc(C)cc(C)c1 (configuration not stated)	-3%	/	18µM*
Cc1ccc(/C=C2/NC(=O)N(Cc3ccccc3)C2=O)o1	-10%	-34%	22µM*
O=C(CSc1nc(-c2ccccc2)nc2cc(=O)[nH]n12)Nc1ccccc1	-1%	/	-5%
Cn1c2ccccc2c2cc(/C=N/NC(=O)c3cc(O)ccc3O)ccc21	-1%	-57%	?
CCc1c(C)c(C#N)c2nc3ccccc3n2c1Cl	-13%	-4%	11µM*
C/C(=C\c1ccco1)C1C(C#N)=C(N)OC2=C1C(=O)CC(C)(C)C2 (configuration not stated)	?	-37%	35µM*
CCCOc1cccc(C(=O)N(Cc2ccc(C)o2)C2CCS(=O)(=O)C2)c1 (configuration not stated)	16%	/	2%
COc1cc(C(=O)Nc2ccc3oc(-c4ccccc4)nc3c2)cc(OC)c1OC	15%	/	8%
COc1cc(NC(=O)Cn2c(=O)oc3cc(S(=O)(=O)N4CCCCCC4)ccc32)cc(OC)c1	8%	/	8%
Cc1ccc(-c2cc(C(=O)NN3CCOCC3)c3cc(Br)ccc3n2)o1	-1%	26%	10µM*
COC(=O)c1ccc(Nc2ncnc3c2cnn3-c2ccccc2)cc1	2%	/	0%
COc1ccc(/C=N/NC(=O)CNC(=O)/C=C/c2ccco2)cc1OC	6%	-16%	25µM*
COc1ccc(N/C(=C(/C(Cl)=C(Cl)Cl)[N+](=O)[O-])n2nnc3ccccc32)cc1	-11%	-43%	?
COc1ccc(OC)c(CNC(=O)c2nn(C)c3c2CSc2ccccc2-3)c1	20%	/	-2%
Cc1ccc(OCCSc2nc3ccc(NC(=O)c4ccc5c(c4)OCO5)cc3s2)cc1	22%	/	6%
C#CCOCCOCCOCCNc1nc(N2CCN(C(=O)CCCCCCCCCCNC(=O)[C@H](CCC(=O)O)n3cc(CCCCCN)nn3)CC2)nc(N2CCN(C(=O)CCCCCCCCCCNC(=O)[C@@H]([C@H](C)O)n3cc(C)nn3)CC2)n1	-9%	182%	-31%
Cc1c(C(=O)Nc2ccc(F)c(C(F)(F)F)c2)sc2nc(-c3ccccc3)cn12	21%	/	0%
Cc1nc(N2CCN(C(=O)c3cccs3)CC2)c2c3c(sc2n1)CCCC3	35µM*	48%	8%
Cc1ccc(-c2csc(NC(=O)CSC3=NCCS3)n2)cc1	1%	-34%	0%
O=C(NCc1ccco1)c1cccc2ccccc12	?	-23%	-9%
SMILES	AmpC detergent	AmpC inh no detg	Sm TGR block
COC(=O)c1c(NC(=O)CCS(=O)(=O)c2ccccc2)sc2c1CCN(C)C2	-15%	-6%	?
COc1ccc(Cl)cc1NC(=O)c1c(NCc2cccnc2)sc2c1CCCC2	6%	/	20µM*
CCOc1ccc(NC(=S)NCc2ccc3c(c2)OCO3)cc1	6%	-56%	5µM*
COc1ccccc1CNC(=O)c1ccc(N2CCCC2)c(NC(=O)NCc2ccc(F)cc2)c1	8%	/	9%
COc1ccc(NC(=O)c2ccc3c(c2)CCN3S(=O)(=O)c2ccc(C)cc2)cc1Cl	-5%	/	1%
O=C(Nc1ccc(Cl)c(C(F)(F)F)c1)C(Cc1ccccc1)NS(=O)(=O)c1cccc2nsnc12 (configuration not stated)	-1%	/	-3%
O=S(=O)(c1ccc(NC(=S)N/N=C/c2ccc(O)c(O)c2)cc1)N1CCOCC1	-4%	16µM*	-12%
Cc1ccc(CNC(=O)Cn2cc(S(=O)(=O)Cc3cccc(Cl)c3)c3ccccc32)cc1	5%	/	7%
C#CC(=O)N(c1ccc(OC)cc1OC)C(C(=O)NC1CCCC1)c1cccs1 (configuration not stated)	-4%	10%	1.6µM*
